This passage reports Potency and activity change, negative = inhibition results from PubChem BioAssay (Tox21).

Molecules are shown by their SMILES. Values without a mark were called inactive. Results filed as inconclusive are left out. Active and inactive are the calls of the source. Unless noted, the call rests on the fitted dose curve; in most records, active means well fitted curve in the direction sought with a large enough effect in the repeat runs; inconclusive means weak or mixed curves; inactive means no such curve, though single readings can be large; an effect the other way counts as inactive or inconclusive.

Assay [1] has as its target Acetylcholinesterase (Homo sapiens) (UniProt P22303). Put plainly: Acetylcholinesterase (AChE) small molecule antagonists: enzyme-based qHTS assay (AID 1347397; calls by dose curve; further: nearly all actives have a fitted effect of over 55% in size; further: potency means the concentration at half of the fitted maximal effect). The settings on record: Potency: AChE enzyme activity inhibition; outcome: AChE enzyme activity inhibition. The essentials:
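Colorimetric DTNB readout of acetylthiocholine hydrolysis, 10 min at room temperature, after 30 min room-temperature exposure of 50 mU/mL recombinant human enzyme to compound; DMSO vehicle control.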
In general terms: qHTS replaces the single test concentration by a dilution series.

Assay [2] has the same target. Nature of the assay: Acetylcholinesterase (AChE) small molecule antagonists: fluorescence cell-based qHTS assay (AID 1347398; calls by dose curve; further: nearly all actives have a fitted effect of over 50% in size; further: potency means the concentration at half of the fitted maximal effect). The conditions noted are these: Potency: AChE activity; outcome: AChE activity. The essentials: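 Cellular AChE activity read as thiocholine from acetylthiocholine hydrolysis, detected by Thiolite Green fluorescence at 490/520 nm after 40 min at room temperature. Compounds were pre-incubated 30 min at 37 C on adherent SH-SY5Y cells.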

Assay [3] has the same target. Put plainly: Acetylcholinesterase (AChE) small molecule antagonists: enzyme-based qHTS assay with human liver microsomes (AID 1347399; calls by dose curve; further: nearly all actives have a fitted effect of over 60% in size; further: potency means the concentration at half of the fitted maximal effect). The conditions noted are these: Potency: qHTS inhibition; outcome: qHTS inhibition. The method, boiled down: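 Recombinant human AChE (50 mU/mL in the enzyme mix) and human liver microsomes (0.25 mg/mL final) were preincubated with compound and NADPH (0.25 mg/mL final) for 30 min at 37 C. Acetylthiocholine/DTNB was then added; thiocholine was read colorimetrically after 10 min at room temperature.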

For assay [4], the target named is Cytochrome P450 2D6 (Homo sapiens) (UniProt P10635). Nature of the assay: Cytochrome P450 Family 2 Subfamily D Member 6 (CYP2D6) small molecule antagonists: luciferase reporter qHTS assay (AID 1671196). Further: nearly all actives have a fitted effect of over 50% in size. Further: potency means the concentration at half of the fitted maximal effect. On activity change, negative = inhibition: series mostly up to about 120 µM. The essentials: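 Test chemicals meet CYP2D6 plus proluciferin substrate (10 min, RT); NADPH regenerating solution then drives turnover for 1 h. Detection reagent halts the reaction; luminescence measured after 20 min.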
Chain of Cytochrome P450 2D6 (Homo sapiens) (P10635 whole entry, looked up): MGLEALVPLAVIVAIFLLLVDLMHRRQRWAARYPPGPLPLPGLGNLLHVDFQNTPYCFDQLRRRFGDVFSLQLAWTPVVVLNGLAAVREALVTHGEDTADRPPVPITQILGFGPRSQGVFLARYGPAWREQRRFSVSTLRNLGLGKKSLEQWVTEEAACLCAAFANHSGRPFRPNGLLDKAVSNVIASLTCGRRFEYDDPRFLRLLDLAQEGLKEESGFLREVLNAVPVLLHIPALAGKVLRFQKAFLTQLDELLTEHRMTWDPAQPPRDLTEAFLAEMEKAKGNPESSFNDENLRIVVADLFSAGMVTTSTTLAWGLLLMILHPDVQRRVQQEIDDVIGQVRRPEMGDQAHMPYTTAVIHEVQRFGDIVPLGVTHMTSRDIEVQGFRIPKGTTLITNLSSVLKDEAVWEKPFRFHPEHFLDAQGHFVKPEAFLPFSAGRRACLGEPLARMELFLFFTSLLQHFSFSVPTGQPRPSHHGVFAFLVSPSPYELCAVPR

In assay [5] the target is Cytochrome P450 2C19 (Homo sapiens) (UniProt P33261). Nature of the assay: Cytochrome P450 Family 2 Subfamily C Member 19 (CYP2C19) small molecule antagonists: luciferase reporter qHTS assay (AID 1671197). Further: nearly all actives have a fitted effect of over 65% in size. Further: potency means the concentration at half of the fitted maximal effect. On activity change, negative = inhibition: series mostly up to about 120 µM. The method, boiled down:
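Compounds were tested on CYP2C19 activity via proluciferin conversion to luciferin. The 37C, 1 h reaction followed NADPH addition; detection reagent stopped it.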

Assay [6] deals with Cytochrome P450 2C9 (Homo sapiens) (UniProt P11712). Nature of the assay: Cytochrome P450 Family 2 Subfamily C Member 9 (CYP2C9) small molecule antagonists: luciferase reporter qHTS assay (AID 1671198). Further: nearly all actives have a fitted effect of over 50% in size. Further: potency means the concentration at half of the fitted maximal effect. On activity change, negative = inhibition: series mostly up to about 120 µM. The essentials:
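Enzyme-substrate mix preincubated with compound 10 min at room temperature; reaction started with NADPH regeneration solution, 1 h 37C. Luminescent luciferin product read after 20 min detection reagent.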
In general terms: In a reporter assay the amount or activity of a reporter protein is the signal.

The target in assay [7] is Voltage-gated inwardly rectifying potassium channel KCNH2 (Homo sapiens) (UniProt Q12809). Nature of the assay: Human Ether-a-go-go-Related Gene (hERG) channel small molecule antagonists: fluorescence cell-based qHTS assay (AID 1671200).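 Further: hERG-expressing U2OS cells given a thallium stimulus after FluxOR II dye loading; series mostly up to about 77 µM; nearly all actives have a fitted effect of over 50% in size.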 The method, boiled down:
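Quantitative HTS in hERG-U2OS cells: thallium entry through the channel reports activity, read as continuous 480/540 nm fluorescence over 2 min after stimulus addition.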
(hERG is a cardiac potassium channel; its block is linked to QT prolongation.)

The target in assay [8] is Cytochrome P450 3A4 (Homo sapiens) (UniProt P08684). Put plainly: Cytochrome P450 Family 3 Subfamily A Member 4 (CYP3A4) small molecule antagonists: luciferase reporter qHTS assay (AID 1671201). Further: nearly all actives have a fitted effect of over 50% in size. Further: potency means the concentration at half of the fitted maximal effect. On activity change, negative = inhibition: series mostly up to about 120 µM. The method, boiled down:
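Inhibition of CYP3A4 is measured as loss of light: the enzyme converts a proluciferin substrate to luciferin, detected luminescently. Reaction ran 1 h at room temperature with NADPH regeneration after a 10 min compound preincubation.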

Assay [9] has as its target Cytochrome P450 1A2 (Homo sapiens) (UniProt P05177). Nature of the assay: Cytochrome P450 Family 1 Subfamily A Member 2 (CYP1A2) small molecule antagonists: luciferase reporter qHTS assay (AID 1671199). Further: nearly all actives have a fitted effect of over 50% in size. Further: potency means the concentration at half of the fitted maximal effect. On activity change, negative = inhibition: series mostly up to about 120 µM. The essentials:
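Steps: enzyme-substrate mix dispensed; test compounds and furafylline control pinned in; 10 min room temperature; NADPH regeneration solution added, 1 h; reaction stopped with luciferin detection reagent; luminescence read after 20 min.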
On the % scale 0 is the no-effect control and ±100 the full control effect.

Chain of Voltage-gated inwardly rectifying potassium channel KCNH2 (Homo sapiens) (Q12809 whole entry, looked up): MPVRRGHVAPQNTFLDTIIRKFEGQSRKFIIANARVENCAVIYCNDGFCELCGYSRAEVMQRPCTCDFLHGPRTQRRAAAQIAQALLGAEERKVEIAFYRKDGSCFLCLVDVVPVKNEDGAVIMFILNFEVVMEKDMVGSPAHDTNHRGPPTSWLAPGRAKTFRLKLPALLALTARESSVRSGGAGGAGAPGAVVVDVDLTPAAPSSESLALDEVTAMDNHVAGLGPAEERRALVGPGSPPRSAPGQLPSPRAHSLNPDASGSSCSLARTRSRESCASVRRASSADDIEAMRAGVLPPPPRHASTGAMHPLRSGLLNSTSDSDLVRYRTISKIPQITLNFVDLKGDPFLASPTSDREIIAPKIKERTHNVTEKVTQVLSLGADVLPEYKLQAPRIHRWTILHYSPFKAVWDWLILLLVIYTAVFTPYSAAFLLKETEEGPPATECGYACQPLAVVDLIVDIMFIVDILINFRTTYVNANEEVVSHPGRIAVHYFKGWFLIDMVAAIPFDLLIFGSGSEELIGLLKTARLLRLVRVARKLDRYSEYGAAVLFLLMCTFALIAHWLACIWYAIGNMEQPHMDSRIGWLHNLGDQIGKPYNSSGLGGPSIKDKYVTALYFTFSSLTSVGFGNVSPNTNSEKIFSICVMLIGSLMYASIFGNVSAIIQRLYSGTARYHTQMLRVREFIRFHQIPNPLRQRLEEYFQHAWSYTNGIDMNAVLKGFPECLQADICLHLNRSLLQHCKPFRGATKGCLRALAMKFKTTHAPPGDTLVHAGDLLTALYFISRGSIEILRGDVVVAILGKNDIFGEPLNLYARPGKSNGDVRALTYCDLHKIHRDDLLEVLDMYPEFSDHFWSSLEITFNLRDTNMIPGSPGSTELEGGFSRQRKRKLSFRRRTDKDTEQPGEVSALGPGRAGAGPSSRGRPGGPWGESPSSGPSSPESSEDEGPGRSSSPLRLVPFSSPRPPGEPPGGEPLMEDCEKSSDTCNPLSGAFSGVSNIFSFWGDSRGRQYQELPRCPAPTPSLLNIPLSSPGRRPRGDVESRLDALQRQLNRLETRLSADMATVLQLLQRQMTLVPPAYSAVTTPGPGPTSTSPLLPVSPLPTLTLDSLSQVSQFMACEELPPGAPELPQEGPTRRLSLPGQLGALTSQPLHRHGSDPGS
Chain of Cytochrome P450 2C9 (Homo sapiens) (P11712 whole entry, looked up): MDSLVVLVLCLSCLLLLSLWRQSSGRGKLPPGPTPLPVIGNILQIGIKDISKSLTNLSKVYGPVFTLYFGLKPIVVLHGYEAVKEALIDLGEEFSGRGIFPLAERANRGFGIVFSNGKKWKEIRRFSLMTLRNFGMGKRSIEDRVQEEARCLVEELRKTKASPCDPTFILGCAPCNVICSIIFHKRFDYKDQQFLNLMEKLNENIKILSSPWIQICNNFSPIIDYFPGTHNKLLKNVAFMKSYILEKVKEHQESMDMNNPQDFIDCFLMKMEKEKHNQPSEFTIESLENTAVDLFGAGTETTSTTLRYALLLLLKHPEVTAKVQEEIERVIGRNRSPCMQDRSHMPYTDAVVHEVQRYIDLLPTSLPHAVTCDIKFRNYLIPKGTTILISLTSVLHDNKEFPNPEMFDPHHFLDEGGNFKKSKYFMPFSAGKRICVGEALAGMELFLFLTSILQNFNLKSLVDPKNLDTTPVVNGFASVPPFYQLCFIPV
Chain of Acetylcholinesterase (Homo sapiens) (P22303 whole entry, looked up): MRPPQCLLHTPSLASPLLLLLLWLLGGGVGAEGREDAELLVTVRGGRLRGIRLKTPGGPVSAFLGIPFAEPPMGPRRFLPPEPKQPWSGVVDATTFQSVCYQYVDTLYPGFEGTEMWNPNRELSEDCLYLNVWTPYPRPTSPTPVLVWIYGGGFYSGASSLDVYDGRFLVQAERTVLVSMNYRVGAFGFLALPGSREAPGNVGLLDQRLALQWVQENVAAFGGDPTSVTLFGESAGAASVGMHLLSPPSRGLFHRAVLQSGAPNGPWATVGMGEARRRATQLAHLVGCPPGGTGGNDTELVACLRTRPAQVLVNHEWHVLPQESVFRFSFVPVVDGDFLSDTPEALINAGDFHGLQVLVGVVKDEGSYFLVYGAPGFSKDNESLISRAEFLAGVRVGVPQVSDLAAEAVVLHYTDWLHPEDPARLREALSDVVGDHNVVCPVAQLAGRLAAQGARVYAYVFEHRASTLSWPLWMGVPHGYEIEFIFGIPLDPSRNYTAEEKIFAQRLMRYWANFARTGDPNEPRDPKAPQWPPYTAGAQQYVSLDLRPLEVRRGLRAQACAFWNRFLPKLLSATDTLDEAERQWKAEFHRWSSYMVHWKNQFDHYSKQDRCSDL
Chain of Cytochrome P450 1A2 (Homo sapiens) (P05177 whole entry, looked up): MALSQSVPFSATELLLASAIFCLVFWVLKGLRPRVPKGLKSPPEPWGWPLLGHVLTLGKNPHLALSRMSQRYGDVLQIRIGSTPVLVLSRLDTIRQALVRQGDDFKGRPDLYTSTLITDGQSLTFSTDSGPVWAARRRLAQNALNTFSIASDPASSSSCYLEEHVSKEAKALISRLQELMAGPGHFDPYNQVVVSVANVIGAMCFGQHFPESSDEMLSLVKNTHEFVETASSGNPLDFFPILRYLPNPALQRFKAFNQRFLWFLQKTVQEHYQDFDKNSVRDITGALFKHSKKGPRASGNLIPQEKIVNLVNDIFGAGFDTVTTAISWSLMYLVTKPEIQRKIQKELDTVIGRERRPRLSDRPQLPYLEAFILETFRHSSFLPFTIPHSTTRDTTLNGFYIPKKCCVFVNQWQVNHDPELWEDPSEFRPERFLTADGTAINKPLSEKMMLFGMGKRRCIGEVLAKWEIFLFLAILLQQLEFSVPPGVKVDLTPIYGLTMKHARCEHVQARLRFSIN
Chain of Cytochrome P450 2C19 (Homo sapiens) (P33261 whole entry, looked up): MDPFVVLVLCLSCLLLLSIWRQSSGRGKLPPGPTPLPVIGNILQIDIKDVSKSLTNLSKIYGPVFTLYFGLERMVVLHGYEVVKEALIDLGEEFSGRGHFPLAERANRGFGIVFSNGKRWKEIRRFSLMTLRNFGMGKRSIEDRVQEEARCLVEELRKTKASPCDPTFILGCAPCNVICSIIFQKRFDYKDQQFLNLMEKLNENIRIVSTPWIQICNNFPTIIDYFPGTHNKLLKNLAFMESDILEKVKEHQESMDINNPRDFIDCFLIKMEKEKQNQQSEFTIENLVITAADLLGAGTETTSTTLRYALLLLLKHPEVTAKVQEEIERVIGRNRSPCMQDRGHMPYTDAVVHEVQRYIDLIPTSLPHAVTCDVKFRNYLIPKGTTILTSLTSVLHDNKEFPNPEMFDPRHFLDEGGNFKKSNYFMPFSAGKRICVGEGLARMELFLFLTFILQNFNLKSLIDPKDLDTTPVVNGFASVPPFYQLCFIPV
Chain of Cytochrome P450 3A4 (Homo sapiens) (P08684 whole entry, looked up): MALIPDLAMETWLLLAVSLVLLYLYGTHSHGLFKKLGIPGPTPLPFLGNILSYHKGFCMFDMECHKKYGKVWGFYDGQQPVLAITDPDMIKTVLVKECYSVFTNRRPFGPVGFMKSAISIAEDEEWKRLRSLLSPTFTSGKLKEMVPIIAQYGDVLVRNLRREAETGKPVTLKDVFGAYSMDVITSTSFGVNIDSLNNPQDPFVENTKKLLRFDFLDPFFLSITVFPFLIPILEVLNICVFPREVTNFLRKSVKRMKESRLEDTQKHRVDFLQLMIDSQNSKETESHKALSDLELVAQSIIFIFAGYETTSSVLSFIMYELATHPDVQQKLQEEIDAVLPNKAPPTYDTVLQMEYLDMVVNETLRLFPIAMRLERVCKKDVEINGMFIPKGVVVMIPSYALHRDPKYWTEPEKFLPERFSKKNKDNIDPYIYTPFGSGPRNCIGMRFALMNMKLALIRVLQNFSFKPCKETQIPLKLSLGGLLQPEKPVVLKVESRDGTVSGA

As to `CCN[C@@H](C)Cc1cccc(C(F)(F)F)c1`, the Potency entry in [1], in [2], in assay [3], in [5], in [6] and in assay [7] was “inactive” in each case. Also, the Potency entry in assay [8] was “inactive”. Further, the Potency in [4] was 2.45 µM (active).

As to `Cc1ccc2c(c1)C1CN(C)CCC1N2` (stereo unspecified), the activity change, negative = inhibition is 0.554% [at 23.6 µM] in [1]; -10.6% [at 23.8 µM] in assay [2]; -0.336% [at 23.6 µM] in [3]; -12.5% [at 23.6 µM] in assay [5]; 0.693% [at 23.6 µM] in [6]; -9.94% [at 15.8 µM] in [7]. The activity change, negative = inhibition in assay [8] is 8.41% [at 23.6 µM]. In addition, the Potency in [4] is 4.25 µM (active).

On to `CC(C)(C)C(=O)C(Cl)Cl`, for which the Potency entry in [1], in assay [2], in assay [3], in assay [4], in assay [5] and in assay [6] was “inactive” each time. For the same compound, the Potency result in [8] was “inactive”.

Take `C#CC(C)(C)O`: the Potency result in [1], in assay [2], in [3], in [4], in [5] and in assay [6] was “inactive” each time. The Potency result in assay [8] was “inactive”.

For the compound `CCN[C@H](C)Cc1cccc(C(F)(F)F)c1`, the Potency result in assay [1], in [2], in assay [3], in assay [5], in assay [6] and in assay [8] was “inactive” throughout. Moreover, the Potency in assay [4] was 2.24 µM (active).

Take `CC(C)[N+](C)(CCC(C(N)=O)(c1ccccc1)c1ccccc1)C(C)C`: the Potency entry in [1], in [2], in assay [3], in [5] and in assay [7] was “inactive” each time. Further, the Potency is 0.776 µM (active) in assay [4] and 38.9 µM (active) in assay [6].

`CCN1CCCC1CNC(=O)C(O)(c1ccccc1)c1ccccc1` (stereo unspecified): the Potency entry in [1], in [2], in assay [3], in assay [5], in assay [6] and in assay [9] was “inactive” in each case. In addition, the Potency in assay [4] and in [8] was 4.9 µM (active) throughout.

As to `O=[N+]([O-])CCO`, the Potency result in assay [1], in assay [2], in [3], in assay [4], in assay [5] and in assay [6] was “inactive” throughout. For the same compound, the Potency result in assay [9] and in assay [8] was “inactive” each time.

For the compound `O=C(O)C(Br)(Br)Br`, the Potency result in assay [1], in [2], in assay [3], in [4], in [6] and in assay [8] was “inactive” throughout. In assay [5], the Potency is 31.7 µM (active).

With `COc1cccc(C=O)c1`, the Potency result in assay [1], in assay [2], in [3], in [4], in [5] and in [6] was “inactive” in each case. The Potency result in [8] is “inactive”. For the same compound, in [9], the Potency was 39.9 µM (active).

Take `[P]#[In]`: the Potency entry in assay [1], in assay [2], in [3], in assay [4], in [5] and in assay [6] was “inactive” throughout. Further, the Potency entry in assay [9] and in [8] was “inactive” each time.

In the case of `C=CCCC#N`, the Potency entry in assay [1], in assay [2], in assay [3], in assay [6], in assay [7] and in [8] was “inactive” in each case. In addition, the Potency was 38.9 µM (active) in assay [4] and 61.7 µM (active) in [5].

On to `CN(C)CCN(C)C`, for which the Potency result in assay [1], in assay [2], in assay [3], in [4], in [5] and in assay [6] was “inactive” each time. Further, the Potency result in assay [7] and in [8] was “inactive” throughout.

For `CN(C)C1CCCCC1`, the Potency result in assay [1], in [2], in assay [3], in [4], in [5] and in [6] was “inactive” each time. In addition, the Potency entry in [7] and in assay [8] was “inactive” each time.

As for `NCC1(CC(=O)O)CCCCC1`, the Potency entry in assay [1], in assay [2], in [3], in [4], in assay [5] and in assay [6] was “inactive” throughout. The Potency entry in assay [9] and in assay [8] was “inactive” in each case.

Take `N=C(N)[Se]`: the Potency entry in assay [1], in [2], in assay [3], in assay [4], in assay [5] and in assay [6] was “inactive” each time. Further, the Potency entry in assay [9] and in [8] was “inactive” in each case.

As to `ClCC1CO1` (stereo unspecified), the Potency result in [1], in [2], in assay [3], in [4], in assay [6] and in assay [9] was “inactive” throughout. In assay [8], the Potency result was “inactive”. Also, in assay [5], the Potency is 24.3 µM (active).

`CCCC[N+](=O)[O-]`: the Potency entry in assay [1], in assay [2], in assay [3], in assay [4], in assay [5] and in [6] was “inactive” throughout. For the same compound, the Potency entry in [9] and in assay [8] was “inactive” each time.

`CCOC(=O)N(C)N=O`: the Potency entry in assay [1], in assay [2], in [3], in assay [4], in assay [5] and in [6] was “inactive” each time. Also, the Potency entry in assay [7] and in assay [8] was “inactive” each time.

In the case of `CCNP(=S)(OC)O/C(C)=C/C(=O)OC(C)C` (stereo unspecified), the Potency entry in assay [1], in [2] and in [3] was “inactive” in each case. For the same compound, the Potency in assay [4] was 31.7 µM (active); in assay [5], 0.0894 µM (active); in [6] it was 0.633 µM (active); in assay [9] it was 2.52 µM (active); in assay [8], 1.26 µM (active).

As for `CC(=O)CN(CC(C)=O)N=O`, the Potency result in [1], in [2], in assay [3], in assay [4], in assay [5] and in assay [6] was “inactive” throughout. Moreover, the Potency entry in assay [7] and in assay [8] was “inactive” throughout.

For `CNC(=O)O/N=C(/CSC)C(C)(C)C`, the Potency in assay [1] was 1 µM (active); in assay [2], 142 nM (active); in assay [3] it was 11.2 µM (active); in assay [5] it was 20 µM (active). In addition, the Potency result in assay [4], in assay [6], in assay [7] and in assay [8] was “inactive” throughout.

For the compound `NNCc1ccccc1`, the Potency entry in assay [1], in assay [2] and in assay [3] was “inactive” each time. Moreover, the Potency in [4] was 11.5 µM (active); in assay [5], 36.2 µM (active); in [6], 45.6 µM (active); in assay [9] it was 12.9 µM (active); in assay [8], 32.3 µM (active).

Take `C#CCOC(=O)/C=C(C)/C=C/CC(C)CCCC(C)C` (stereo unspecified): the Potency entry in assay [1], in [2], in assay [3], in [4] and in assay [8] was “inactive” each time. In addition, the Potency was 79.6 µM (active) in assay [5], 31.7 µM (active) in assay [6] and 28.3 µM (active) in assay [9].

Turning to `CCN(CC)C1CCCCC1`, the Potency result in assay [1], in assay [2], in assay [3], in [4], in [5] and in assay [6] was “inactive” throughout. Also, the Potency entry in [7] and in assay [8] was “inactive” each time.

Turning to `CCCCCCC1CCOC1=O` (stereo unspecified), the Potency entry in assay [1], in assay [2], in [3], in assay [4], in assay [6] and in [7] was “inactive” throughout. In addition, in assay [8], the Potency result is “inactive”. For the same compound, the Potency in [5] is 39.9 µM (active).

As to `O=C(Cl)C(Cl)Cl`, the Potency entry in assay [1], in assay [2], in assay [3], in assay [4], in [5] and in assay [6] was “inactive” throughout. Moreover, the Potency result in assay [7] and in [8] was “inactive” in each case.
